Among the test systems are NCI-H23 lung; NCI-H226 lung; NCI-H322M lung; HOP-62 NSCLC; NCI-H460 lung; HOP-92 NSCLC; NCI-H522 lung; A549/ATCC NSCLC; 786-0 renal; COLO 205 colon; DU-145 prostate; K-562 leukemia; MALME-3M melanoma; MDA-MB-231 breast; SF-268 CNS; SF-295 CNS; SF-539 CNS; UACC-257 melanoma; M14 melanoma.
Common to all, as to assay: NCI-60 one-dose screen, 48 h (100 = growth as untreated, 0 = no growth, -100 = all killed)
What all share (conditions): 10 µM

The structures appear in SMILES notation. About 83,000 compounds went through this panel and 20% of them were active in at least one assay; those are over-represented in the sample as a whole.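 Step 1: grow cells in 96-well plates. Step 2: add test compound at a single concentration. Step 3: incubate 48 h. Step 4: record percent growth.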 Unmarked numbers belong to inactive results. Activity calls are given as the source filed them. Rule for the calls: active = growth percent below 10; inactive = the rest.

As for `O=C(CNc1nc(-c2ccccc2)cs1)Nc1ccc(Cl)cc1[N+](=O)[O-]`, the growth in the assay on NCI-H23 lung was -57.3% (active); with NCI-H226 lung it was -54.2% (active); with NCI-H322M lung it was 35.7%; with HOP-62 NSCLC it was -27.7% (active); in the assay on NCI-H460 lung, 5.09% (active); in the assay on HOP-92 NSCLC, -14.2% (active). The growth in the assay with NCI-H522 lung was -82.8% (active); with A549/ATCC NSCLC it was 12.6%; in the assay with 786-0 renal, 4.95% (active); with COLO 205 colon, -64.7% (active); in the assay with DU-145 prostate, 10.1%; with K-562 leukemia, 4.23% (active). The growth with MALME-3M melanoma was -70.5% (active); in the assay with MDA-MB-231 breast it was -66.7% (active); in the assay on SF-268 CNS, -58.4% (active); in the assay on SF-295 CNS, -49.7% (active); in the assay on SF-539 CNS it was -86.8% (active); in the assay on UACC-257 melanoma, -17.2% (active). Also, the growth with M14 melanoma is -13.1% (active).
On to `NS(=O)(=O)c1ccc(NC(=O)CSc2ccc(-c3ccccc3)nn2)c(Br)c1`, for which the growth in the assay on NCI-H23 lung is 59.1%; with NCI-H226 lung, 20.5%; with NCI-H322M lung, 64.3%; with HOP-62 NSCLC, 17.4%; with NCI-H460 lung, 82.4%; with HOP-92 NSCLC, -20.3% (active). Besides, the growth with NCI-H522 lung is 42.4%; with A549/ATCC NSCLC, 70.4%; in the assay on 786-0 renal it was 19.5%; in the assay on COLO 205 colon it was 137%; with DU-145 prostate, 75.9%; in the assay with K-562 leukemia, 96%. Moreover, the growth with MALME-3M melanoma is 72.8%; in the assay with MDA-MB-231 breast it was 47.7%; in the assay with SF-268 CNS it was 20.8%; with SF-295 CNS it was 69.9%; in the assay with SF-539 CNS, 48.5%; in the assay with UACC-257 melanoma, 100%. Besides, in the assay on M14 melanoma, the growth was 99.1%.
For `COc1ccc(C(=O)/C=C/c2ccc(Cl)c(C(F)(F)F)c2)cc1S(N)(=O)=O`, the growth in the assay with NCI-H23 lung was -86.5% (active); in the assay with NCI-H226 lung, -95.3% (active); with NCI-H322M lung, -100% (active); in the assay on HOP-62 NSCLC it was -84% (active); in the assay on NCI-H460 lung, -79.2% (active); with HOP-92 NSCLC, -68.8% (active). Moreover, the growth in the assay with NCI-H522 lung is -83.2% (active); in the assay with A549/ATCC NSCLC it was -78.1% (active); in the assay on 786-0 renal, -85.6% (active); in the assay with COLO 205 colon it was -71.5% (active); with DU-145 prostate, -20.9% (active); with K-562 leukemia, 5.18% (active). In addition, the growth in the assay with MALME-3M melanoma is -97.9% (active); in the assay on MDA-MB-231 breast it was -100% (active); in the assay with SF-268 CNS it was -40.5% (active); with SF-295 CNS, -100% (active); in the assay with SF-539 CNS it was -100% (active); in the assay on UACC-257 melanoma it was -78.2% (active). Moreover, in the assay with M14 melanoma, the growth is -87.5% (active).
As to `CC(=O)c1cc(C(=O)c2ccc3c(c2)NC(=O)CO3)n2ccc3ccccc3c12`, the growth is 58.3% with NCI-H23 lung; 62.3% in the assay on NCI-H226 lung; 87.8% with NCI-H322M lung; 74.1% in the assay with HOP-62 NSCLC; 63.8% in the assay on NCI-H460 lung; 97.7% in the assay with HOP-92 NSCLC. Also, the growth in the assay on NCI-H522 lung is 71.6%; in the assay on A549/ATCC NSCLC, 29.8%; in the assay on 786-0 renal it was 51.7%; with COLO 205 colon it was 91.9%; in the assay on DU-145 prostate, 84.1%; in the assay on K-562 leukemia, 84.1%. The growth was -5.58% (active) in the assay with MALME-3M melanoma; 29.9% with MDA-MB-231 breast; 79% in the assay with SF-268 CNS; 98.9% in the assay with SF-295 CNS; 31.9% in the assay on SF-539 CNS; 86.1% in the assay on UACC-257 melanoma. Further, the growth in the assay with M14 melanoma was 65.1%.
Turning to `CC(=O)c1ccc(Nc2nc(SCCC(C)C)nc(-c3ccc(F)cc3)c2C#N)cc1`, the growth in the assay on NCI-H23 lung was 53.2%; in the assay on NCI-H226 lung, 5.36% (active); in the assay with NCI-H322M lung, 41.4%; with HOP-62 NSCLC it was 41.1%; in the assay with NCI-H460 lung, 11.4%; in the assay on HOP-92 NSCLC it was 3.49% (active). Further, the growth with NCI-H522 lung was 72.8%; with A549/ATCC NSCLC it was 18.8%; in the assay on 786-0 renal, 2.71% (active); in the assay with COLO 205 colon, 77.2%; with DU-145 prostate, 61.1%; with K-562 leukemia, 63.9%. Also, the growth is 72.7% with MALME-3M melanoma; 24.8% in the assay on MDA-MB-231 breast; 52.9% with SF-268 CNS; 11.5% with SF-295 CNS; 16.3% in the assay on SF-539 CNS; 106% in the assay with UACC-257 melanoma. The growth in the assay with M14 melanoma is 84.7%.
Take `O=C(NO)c1ccc(CNc2nc(-c3ccccc3)c3ccccc3n2)cc1`: the growth in the assay on NCI-H23 lung was -49% (active); in the assay on NCI-H226 lung it was 6.26% (active); in the assay with NCI-H322M lung it was 11%; in the assay on HOP-62 NSCLC, 0.931% (active); with NCI-H460 lung it was 4.48% (active); in the assay on HOP-92 NSCLC, -35.6% (active). For the same molecule, the growth in the assay on NCI-H522 lung is -30.9% (active); in the assay with A549/ATCC NSCLC it was 12.3%; with 786-0 renal, 10.9%; with COLO 205 colon, -80.4% (active); with DU-145 prostate, 10.2%; in the assay on K-562 leukemia, 9.84% (active). Further, the growth is -34.4% (active) with MALME-3M melanoma; -21.8% (active) with MDA-MB-231 breast; 7.8% (active) in the assay with SF-268 CNS; -49% (active) with SF-295 CNS; 1.02% (active) in the assay on SF-539 CNS; 1.34% (active) with UACC-257 melanoma. For the same molecule, in the assay with M14 melanoma, the growth is 9.54% (active).
`O=[N+]([O-])c1ccc(-c2nc(-c3ccccc3)c(-c3ccccc3)n2-c2ccc(S(=O)(=O)Nc3ncccn3)cc2)cc1`: the growth was 23.9% in the assay with NCI-H23 lung; 27.7% with NCI-H226 lung; 65.7% in the assay on NCI-H322M lung; 61.9% with HOP-62 NSCLC; 31.3% in the assay with NCI-H460 lung; 5.67% (active) in the assay on HOP-92 NSCLC. The growth was 69.4% in the assay on NCI-H522 lung; 60% in the assay on A549/ATCC NSCLC; 35.9% with 786-0 renal; 125% with COLO 205 colon; 64.4% with DU-145 prostate; 47.1% in the assay with K-562 leukemia. Also, the growth with MALME-3M melanoma is 87.2%; in the assay with MDA-MB-231 breast it was 43.2%; in the assay with SF-268 CNS it was 31.7%; in the assay on SF-295 CNS, 9.39% (active); with SF-539 CNS it was 53.9%; in the assay on UACC-257 melanoma, 63.9%. In addition, the growth in the assay with M14 melanoma was 40.6%.
With `O=C(Nc1ccc(Cl)c([N+](=O)[O-])c1)Nc1ccc(Cl)c([N+](=O)[O-])c1`, the growth with NCI-H23 lung was -14.3% (active); with NCI-H226 lung it was -4.77% (active); with NCI-H322M lung, 27.7%; in the assay on HOP-62 NSCLC it was 30.5%; in the assay with NCI-H460 lung it was 9.48% (active); with HOP-92 NSCLC, -34.2% (active). For the same molecule, the growth in the assay on NCI-H522 lung is 28.1%; in the assay with A549/ATCC NSCLC, 26.1%; with 786-0 renal it was 10.7%; in the assay with COLO 205 colon, 2.69% (active); in the assay on DU-145 prostate, 18.4%; in the assay on K-562 leukemia, 19.8%. Further, the growth in the assay on MALME-3M melanoma was -11.2% (active); in the assay on MDA-MB-231 breast, 17.5%; with SF-268 CNS, 18%; in the assay on SF-295 CNS, 0.239% (active); in the assay with SF-539 CNS it was 11.4%; with UACC-257 melanoma it was 36.9%. Further, in the assay on M14 melanoma, the growth is 18.6%.

Source of the values: PubChem BioAssay (NCI).
